According to PubChem BioAssay (NCI):
About 83,000 compounds went through this panel and 20% of them were active in at least one assay; those are over-represented in the sample as a whole.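 The test compound was applied at a single concentration to cells in 96-well plates for 48 hours, and percent growth was recorded.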 The source made the active and inactive calls. The calls were made as follows: active = growth percent below 10; inactive = the rest.

What was measured:
Assay in all cases: NCI-60 one-dose screen, 48 h (100 = growth as untreated, 0 = no growth, -100 = all killed)
Settings in all cases: 10 µM unless noted
DU-145 prostate = tested on: DU-145 prostate
K-562 leukemia = tested on: K-562 leukemia
MALME-3M melanoma = tested on: MALME-3M melanoma
MDA-MB-231 breast = tested on: MDA-MB-231 breast
RXF 393 renal = tested on: RXF 393 renal
SF-268 CNS = tested on: SF-268 CNS
SF-295 CNS = tested on: SF-295 CNS
SF-539 CNS = tested on: SF-539 CNS
UACC-257 melanoma = tested on: UACC-257 melanoma
M14 melanoma = tested on: M14 melanoma

Measured: growth

O=C1OCC2=C1C(c1cccc(F)c1)c1cc3c(cc1N2CCO)OCO3 (stereo not given)
active: K-562 leukemia 9.79% | SF-295 CNS 1.9% | SF-539 CNS 2.82%
inactive: DU-145 prostate 30.5% | MALME-3M melanoma 52.7% | MDA-MB-231 breast 49.9% | RXF 393 renal 32.6% | SF-268 CNS 38.7% | UACC-257 melanoma 75.5% | M14 melanoma 12.6%

O=C(Cn1nnc([N+](=O)[O-])n1)c1ccccc1
inactive: DU-145 prostate 99.4% | K-562 leukemia 83.3% | MALME-3M melanoma 92.7% | MDA-MB-231 breast 71.5% | RXF 393 renal 91.8% | SF-268 CNS 83.1% | SF-295 CNS 58% | SF-539 CNS 93.3% | UACC-257 melanoma 90.9% | M14 melanoma 71.5%

COc1ccc(-c2cn(-c3ccc(Cl)cc3)c(SCC(=O)c3ccc([N+](=O)[O-])cc3)n2)cc1
inactive: DU-145 prostate 102% | K-562 leukemia 102% | MALME-3M melanoma 87.9% | MDA-MB-231 breast 80% | RXF 393 renal 54.1% | SF-268 CNS 73.1% | SF-295 CNS 75.3% | SF-539 CNS 82.5% | UACC-257 melanoma 99.6% | M14 melanoma 92.4%

COc1cc2ncnc(Nc3ccc(F)c(Cl)c3)c2cc1OCC(=O)N1CCN(c2ccc(F)cc2)CC1
inactive: DU-145 prostate 60.5% | K-562 leukemia 83.6% | MALME-3M melanoma 92.2% | MDA-MB-231 breast 79.3% | RXF 393 renal 103% | SF-268 CNS 79.5% | SF-295 CNS 94.1% | SF-539 CNS 100% | UACC-257 melanoma 114% | M14 melanoma 81.3%

COc1cc(-c2nc(SCCC(C)C)nc(N3CCOCC3)c2C#N)cc(OC)c1OC
inactive: DU-145 prostate 41.6% | K-562 leukemia 74.5% | MALME-3M melanoma 92.3% | MDA-MB-231 breast 68.5% | RXF 393 renal 101% | SF-268 CNS 40.3% | SF-295 CNS 98.9% | SF-539 CNS 55.5% | UACC-257 melanoma 95.8% | M14 melanoma 96%

CCOC(=O)n1cc(-c2nonc2-c2cn(C)c3ccccc23)c2ccccc21
inactive: DU-145 prostate 57.2% | K-562 leukemia 11.2% | MALME-3M melanoma 41% | MDA-MB-231 breast 46% | RXF 393 renal 63.5% | SF-268 CNS 54% | SF-295 CNS 27.8% | SF-539 CNS 21.9% | UACC-257 melanoma 68.9% | M14 melanoma 21.5%

COc1cccc(/C=C/C(=O)c2cc3c(N)c(C(=O)Nc4cccc(Cl)c4C)sc3nc2C)c1
inactive: K-562 leukemia 11% | MALME-3M melanoma 14.7% | SF-268 CNS 10.1% | UACC-257 melanoma 57.4%
active: DU-145 prostate 4.37% | MDA-MB-231 breast -26.5% | RXF 393 renal -71% | SF-295 CNS 5.12% | SF-539 CNS -36% | M14 melanoma -28.4%

O=C(CCCCl)NNc1nccc(Nc2ccc(S(=O)(=O)Nc3ccncc3)cc2)n1
inactive: DU-145 prostate 103% | K-562 leukemia 111% | MALME-3M melanoma 108% | MDA-MB-231 breast 116% | RXF 393 renal 117% | SF-268 CNS 95.9% | SF-295 CNS 96.7% | SF-539 CNS 102% | UACC-257 melanoma 96.3% | M14 melanoma 97.7%

C[N+](C)(C/C=C/c1ccccc1)Cc1ccccc1
inactive: DU-145 prostate 102% | K-562 leukemia 110% | MALME-3M melanoma 86.8% | MDA-MB-231 breast 102% | RXF 393 renal 99.2% | SF-268 CNS 90.3% | SF-295 CNS 93.5% | SF-539 CNS 93.9% | UACC-257 melanoma 97.7% | M14 melanoma 85.6%

C=CC1(C)C(O[Si](C)(C)C(C)(C)C)CC2C3OC(=O)NC31c1cccc3c1[C@H](C(=O)N3C)C2(C)C (stereo not given in full)
inactive: DU-145 prostate 76.2% | K-562 leukemia 34% | MALME-3M melanoma 64% | MDA-MB-231 breast 43.3% | RXF 393 renal 68.6% | SF-268 CNS 73.6% | SF-295 CNS 46.9% | SF-539 CNS 65.4% | UACC-257 melanoma 33.1% | M14 melanoma 48.5%

C#CCOc1cccc(-c2ncc3cc(NC(=O)CCl)ccc3n2)c1
active: DU-145 prostate -73.1% | K-562 leukemia 2.16% | MALME-3M melanoma -69% | MDA-MB-231 breast -10.3% | RXF 393 renal -86.3% | SF-268 CNS -41.8% | SF-539 CNS -25.9% | M14 melanoma -45.9%
inactive: SF-295 CNS 69.4% | UACC-257 melanoma 62%

Cn1cc(/C=C2/C(=O)Nc3ccccc32)c2ccccc21
inactive: DU-145 prostate 99.1% | K-562 leukemia 96.7% | MALME-3M melanoma 94.5% | MDA-MB-231 breast 109% | RXF 393 renal 96.7% | SF-268 CNS 84.5% | SF-295 CNS 108% | SF-539 CNS 80% | UACC-257 melanoma 95.9% | M14 melanoma 92.3%

Cc1ccc(C)c2c1C(O)(C#Cc1ccccc1)c1ccccc1C2(O)C#Cc1ccccc1 (stereo not given)
inactive: DU-145 prostate 87% | K-562 leukemia 22.2% | MALME-3M melanoma 39.2% | MDA-MB-231 breast 77% | RXF 393 renal 64.5% | SF-268 CNS 56.5% | SF-539 CNS 56.8% | UACC-257 melanoma 63% | M14 melanoma 58.9%
active: SF-295 CNS 4.71%

C=C1C(=O)O[C@H]2[C@H]1CC/C(COC(=O)NCc1ccc(Cn3c(=O)sn(-c4ccc(OC)cc4)c3=O)cc1)=C\CC[C@@]1(C)O[C@@H]21
inactive: DU-145 prostate 27% | MDA-MB-231 breast 47.7% | RXF 393 renal 42.3% | SF-268 CNS 86.5% | SF-295 CNS 97.7% | SF-539 CNS 82.1% | UACC-257 melanoma 65.3% | M14 melanoma 25.7%
active: K-562 leukemia -3.73% | MALME-3M melanoma -3.77%

Cc1cc(C)cc(Nc2ccc([N+](=O)[O-])c(NCCN3CCOCC3)n2)c1
active: DU-145 prostate -1.87% | K-562 leukemia 7.21% | SF-539 CNS -11.3% | M14 melanoma 1.99%
inactive: MALME-3M melanoma 60.5% | MDA-MB-231 breast 31.2% | RXF 393 renal 58.4% | SF-268 CNS 25.1% | SF-295 CNS 15.7% | UACC-257 melanoma 76.1%

CN(CCC#N)c1ccc(/C=C2\NC(=O)NC2=O)cc1
inactive: DU-145 prostate 124% | K-562 leukemia 107% | MALME-3M melanoma 113% | MDA-MB-231 breast 101% | RXF 393 renal 113% | SF-268 CNS 117% | SF-295 CNS 112% | SF-539 CNS 91.3% | UACC-257 melanoma 93.4% | M14 melanoma 96.4%

CCOC(=O)c1c2c(n3ccccc13)C(=O)c1ncccc1C2=O
active: DU-145 prostate 8.05% | SF-539 CNS -2.14% | UACC-257 melanoma -3.95% | M14 melanoma -37.6%
inactive: K-562 leukemia 11.2% | MALME-3M melanoma 18.1% | MDA-MB-231 breast 13.4% | RXF 393 renal 25% | SF-268 CNS 20% | SF-295 CNS 22.3%

CCOC(=O)c1c(C)c2c(n1C)CSc1cc(S(=O)(=O)c3ccccc3)c(=O)[nH]c1-2
inactive: DU-145 prostate 25.8% [100 µM] | K-562 leukemia 31% [100 µM] | MALME-3M melanoma 73.2% [100 µM] | MDA-MB-231 breast 31.1% [100 µM] | RXF 393 renal 44.3% [100 µM] | SF-268 CNS 40.5% [100 µM] | SF-295 CNS 27.2% [100 µM] | SF-539 CNS 28.9% [100 µM] | UACC-257 melanoma 41.9% [100 µM] | M14 melanoma 23.7% [100 µM]

N=C(N)c1ccc(-c2ccc(-c3ccc(Cl)cc3Cl)s2)cc1F
active: DU-145 prostate -82.4% | K-562 leukemia -22.6% | MALME-3M melanoma -2.93% | MDA-MB-231 breast -79.5% | SF-268 CNS 1.95% | SF-295 CNS -79.5% | SF-539 CNS -95.4% | M14 melanoma -15.1%
inactive: RXF 393 renal 50.1% | UACC-257 melanoma 18.6%

CC(C)(CO)N(CCO)CCO
inactive: DU-145 prostate 118% | K-562 leukemia 101% | MALME-3M melanoma 105% | MDA-MB-231 breast 104% | RXF 393 renal 104% | SF-268 CNS 104% | SF-295 CNS 108% | SF-539 CNS 97.4% | UACC-257 melanoma 116% | M14 melanoma 108%

O=C1NC(=O)c2c1c1c3ccccc3[nH]c1c1oc3ccc(F)cc3c21
inactive: DU-145 prostate 77.4% | K-562 leukemia 78.4% | MALME-3M melanoma 48.6% | MDA-MB-231 breast 77.9% | RXF 393 renal 69.1% | SF-268 CNS 79.5% | SF-295 CNS 71% | SF-539 CNS 64.3% | UACC-257 melanoma 95.1% | M14 melanoma 45.1%
